Experimental data taken from the supplement of paper PMC10849652.
About 7,900 targets were measured; listed, in parts, are those with a hit and a random draw of the rest. About 0.6% of all pairs of compound and target were hits.

How the values were obtained:
Assay in all cases: log2 fold change, soluble protein after heating vs DMSO (PISA); higher = thermal stabilisation; K562 cells, 10 uM, 30 min; active = over 0.2 and 3.5 SD of the protein, either way, in both replicates (recomputed)
[1] = compound: CS(=O)(=O)c1ccc(-c2cnc(N)c(C(=O)Nc3ccccc3)n2)cc1
Outline: (§1)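 K562 cells at 2×10^6 cells/mL were exposed to 10 μM compound for 30 min, then aliquots were heated for 3 min across 48°C-58°C, pooled, and extracted in PBS containing 0.5% NP-40 at 4°C. The supernatant after 21,000xg for 90 min was taken as soluble protein and measured by TMTpro 16plex LC-MS/MS with channel sums equalised. Thermal stability is reported relative to control samples, with values from duplicates. Fold changes are given on a log2 scale.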

crizotinib = compound: C[C@@H](Oc1cc(-c2cnn(C3CCNCC3)c2)cnc1N)c1c(Cl)ccc(F)c1Cl [crizotinib]
Outline: as §1

[2] = compound: C[C@@H]1COCCN1C2=NC(=NC(=C2)C3(CC3)S(=O)(=O)C)C4=C5C=CNC5=CC=C4
Outline: as §1

[3] = compound: C[C@H](C1=CC=C(C=C1)C(=O)NC2=C3C=CNC3=NC=C2)N
Outline: as §1

duvelisib = compound: C[C@H](Nc1ncnc2nc[nH]c12)c1cc2cccc(Cl)c2c(=O)n1-c1ccccc1 [duvelisib]
Outline: as §1

gandotinib = compound: Cc1cc(Nc2cc(CN3CCOCC3)c3nc(C)c(Cc4ccc(Cl)cc4F)n3n2)n[nH]1 [gandotinib]
Outline: as §1

tozasertib = compound: Cc1cc(Nc2cc(N3CCN(C)CC3)nc(Sc3ccc(NC(=O)C4CC4)cc3)n2)n[nH]1 [tozasertib]
Outline: as §1

[4] = compound: Cc1cc(SCc2sc(-c3ccc(C(F)(F)F)cc3)nc2C)ccc1OCC(=O)O
Outline: as §1

doramapimod = compound: Cc1ccc(-n2nc(C(C)(C)C)cc2NC(=O)Nc2ccc(OCCN3CCOCC3)c3ccccc23)cc1 [doramapimod]
Outline: as §1

ispinesib = compound: Cc1ccc(C(=O)N(CCCN)[C@@H](c2nc3cc(Cl)ccc3c(=O)n2Cc2ccccc2)C(C)C)cc1 [ispinesib]
Outline: as §1

Measured: log2 fold change

SMG1 (UniProt Q96Q15)
inactive: [1] 0.04 | crizotinib 0.012 | [2] -0.083 | [3] 0.016 | duvelisib 0.02 | gandotinib -0.024 | tozasertib -0.013 | [4] 0.098 | doramapimod 0.051 | ispinesib 0.033

SURF2 (UniProt Q15527)
inactive: [1] -0.009 | crizotinib 0.084 | [2] -0.02 | [3] -0.118 | duvelisib 0.018 | gandotinib 0 | tozasertib -0.01 | [4] 0.04 | doramapimod -0.068 | ispinesib 0.038

SNUPN (UniProt O95149)
inactive: [1] 0.019 | crizotinib -0.187 | [2] 0.045 | [3] -0.007 | duvelisib -0.001 | gandotinib -0.074 | tozasertib 0.017 | [4] -0.014 | doramapimod -0.007 | ispinesib 0.029

TLK2 isoform 2 (UniProt Q86UE8)
inactive: [1] -0.063 | crizotinib -0.031 | [2] 0.139 | [3] -0.095 | duvelisib -0.007 | gandotinib 0.165 | tozasertib -0.047 | [4] -0.07 | doramapimod -0.042 | ispinesib 0.019

SNX3 (UniProt O60493)
active: duvelisib -0.385
inactive: [1] -0.035 | crizotinib -0.106 | [2] 0.062 | [3] 0.048 | gandotinib -0.164 | tozasertib -0.023 | [4] 0.085 | doramapimod 0.04 | ispinesib -0.141

TBC1D23 (UniProt Q9NUY8)
active: ispinesib -0.48
inactive: [1] -0.026 | crizotinib -0.019 | [2] 0.022 | [3] 0 | duvelisib 0.002 | gandotinib -0.205 | tozasertib -0.042 | [4] 0.028 | doramapimod -0.027

SLC25A39 (UniProt Q9BZJ4)
inactive: [1] -0.029 | crizotinib -0.025 | [2] 0.14 | [3] -0.165 | duvelisib 0.044 | gandotinib 0.075 | tozasertib 0.269 | [4] -0.08 | doramapimod -0.079 | ispinesib -0.523

SLC6A6 (UniProt P31641)
inactive: [1] 0.021 | crizotinib 0.04 | [2] -0.026 | [3] -0.021 | duvelisib 0.06 | gandotinib -0.049 | tozasertib -0.091 | [4] -0.042 | doramapimod -0.063 | ispinesib -0.028

SMAP (UniProt O00193)
inactive: [1] 0.004 | crizotinib -0.06 | [2] -0.01 | [3] -0.082 | duvelisib 0.017 | gandotinib -0.032 | tozasertib 0 | [4] -0.03 | doramapimod 0.023 | ispinesib -0.015

TLK1 (UniProt Q9UKI8)
UniProt Q9UKI8, sequence (Q9UKI8 whole entry, looked up): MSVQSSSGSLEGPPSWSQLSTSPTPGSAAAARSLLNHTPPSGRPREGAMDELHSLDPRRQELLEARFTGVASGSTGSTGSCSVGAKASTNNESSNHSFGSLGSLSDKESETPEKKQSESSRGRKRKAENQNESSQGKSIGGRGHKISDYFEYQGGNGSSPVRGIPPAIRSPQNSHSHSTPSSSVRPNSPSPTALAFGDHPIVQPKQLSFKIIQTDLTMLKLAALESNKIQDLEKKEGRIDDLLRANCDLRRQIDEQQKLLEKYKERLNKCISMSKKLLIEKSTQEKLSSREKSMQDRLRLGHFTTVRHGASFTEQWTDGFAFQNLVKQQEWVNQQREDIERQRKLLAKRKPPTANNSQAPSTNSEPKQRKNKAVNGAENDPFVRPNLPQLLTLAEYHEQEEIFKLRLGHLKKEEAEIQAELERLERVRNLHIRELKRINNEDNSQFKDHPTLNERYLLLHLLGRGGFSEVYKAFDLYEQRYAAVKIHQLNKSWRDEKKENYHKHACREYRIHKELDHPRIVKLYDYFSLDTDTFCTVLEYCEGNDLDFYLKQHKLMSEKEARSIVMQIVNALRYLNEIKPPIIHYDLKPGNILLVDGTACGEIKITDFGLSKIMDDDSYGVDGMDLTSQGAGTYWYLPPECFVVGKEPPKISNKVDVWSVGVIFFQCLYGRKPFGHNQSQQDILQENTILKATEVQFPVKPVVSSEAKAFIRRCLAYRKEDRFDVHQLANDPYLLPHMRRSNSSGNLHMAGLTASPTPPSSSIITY
inactive: [1] -0.058 | crizotinib -0.008 | [2] 0.101 | [3] -0.028 | duvelisib 0.019 | gandotinib 0.145 | tozasertib -0.004 | [4] 0.028 | doramapimod -0.023 | ispinesib 0.026

SNRNP27 (UniProt Q8WVK2)
UniProt Q8WVK2, sequence (Q8WVK2 whole entry, looked up): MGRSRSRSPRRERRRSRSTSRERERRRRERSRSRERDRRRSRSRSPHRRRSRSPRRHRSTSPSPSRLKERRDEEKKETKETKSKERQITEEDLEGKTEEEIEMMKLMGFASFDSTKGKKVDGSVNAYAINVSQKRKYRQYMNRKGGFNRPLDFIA
inactive: [1] 0.002 | crizotinib 0.038 | [2] -0.069 | [3] 0.072 | duvelisib 0.041 | gandotinib 0.013 | tozasertib -0.084 | [4] -0.065 | doramapimod -0.056 | ispinesib -0.119

SNW1 (UniProt Q13573)
UniProt Q13573, sequence (Q13573 whole entry, looked up): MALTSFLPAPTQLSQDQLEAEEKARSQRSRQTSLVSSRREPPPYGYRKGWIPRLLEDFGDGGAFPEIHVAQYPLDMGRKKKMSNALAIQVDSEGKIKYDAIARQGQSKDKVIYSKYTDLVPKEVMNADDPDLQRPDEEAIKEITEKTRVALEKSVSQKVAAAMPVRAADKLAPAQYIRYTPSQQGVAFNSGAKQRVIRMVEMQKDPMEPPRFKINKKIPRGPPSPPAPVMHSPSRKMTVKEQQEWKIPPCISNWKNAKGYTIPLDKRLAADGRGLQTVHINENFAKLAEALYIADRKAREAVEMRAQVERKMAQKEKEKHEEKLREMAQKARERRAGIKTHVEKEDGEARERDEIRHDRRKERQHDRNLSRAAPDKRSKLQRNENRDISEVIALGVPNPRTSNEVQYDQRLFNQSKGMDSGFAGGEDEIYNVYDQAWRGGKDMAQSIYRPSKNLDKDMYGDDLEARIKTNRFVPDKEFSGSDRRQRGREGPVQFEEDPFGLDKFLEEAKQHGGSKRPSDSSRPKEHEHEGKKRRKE
inactive: [1] -0.035 | crizotinib 0.068 | [2] -0.062 | [3] 0.015 | duvelisib -0.016 | gandotinib 0.045 | tozasertib -0.015 | [4] -0.045 | doramapimod 0 | ispinesib -0.048

SPTBN1 (UniProt Q01082)
inactive: [1] 0.018 | crizotinib 0.042 | [2] 0.008 | [3] 0.039 | duvelisib 0.016 | gandotinib -0.039 | tozasertib 0.046 | [4] 0.094 | doramapimod 0.021 | ispinesib 0.03

TANK (UniProt Q92844)
inactive: [1] -0.032 | crizotinib 0.287 | [2] -0.021 | [3] 0.069 | duvelisib 0.038 | gandotinib 0.135 | tozasertib 0.112 | [4] 0.091 | doramapimod -0.015 | ispinesib -0.064

SMC5 (UniProt Q8IY18)
inactive: [1] 0.03 | crizotinib 0.161 | [2] 0.081 | [3] 0.036 | duvelisib 0.046 | gandotinib 0.028 | tozasertib 0.017 | [4] 0.017 | doramapimod 0.015 | ispinesib 0.092

SNX2 (UniProt O60749)
inactive: [1] -0.034 | crizotinib -0.223 | [2] 0.006 | [3] -0.039 | duvelisib -0.107 | gandotinib -0.216 | tozasertib -0.102 | [4] 0.041 | doramapimod -0.014 | ispinesib -0.184

TIPRL (UniProt O75663)
UniProt O75663, sequence (O75663 whole entry, looked up): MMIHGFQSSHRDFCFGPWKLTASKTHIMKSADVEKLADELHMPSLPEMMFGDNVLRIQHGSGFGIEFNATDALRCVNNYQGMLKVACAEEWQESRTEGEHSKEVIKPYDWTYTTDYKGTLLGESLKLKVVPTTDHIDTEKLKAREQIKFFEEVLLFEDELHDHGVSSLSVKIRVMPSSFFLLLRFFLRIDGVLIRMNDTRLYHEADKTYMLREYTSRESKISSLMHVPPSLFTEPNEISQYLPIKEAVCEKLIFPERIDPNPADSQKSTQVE
inactive: [1] 0.065 | crizotinib -0.167 | [2] 0.143 | [3] -0.023 | duvelisib -0.016 | gandotinib -0.159 | tozasertib -0.011 | [4] 0.065 | doramapimod -0.034 | ispinesib -0.055

SRSF10 (UniProt O75494)
UniProt O75494, sequence (O75494 whole entry, looked up): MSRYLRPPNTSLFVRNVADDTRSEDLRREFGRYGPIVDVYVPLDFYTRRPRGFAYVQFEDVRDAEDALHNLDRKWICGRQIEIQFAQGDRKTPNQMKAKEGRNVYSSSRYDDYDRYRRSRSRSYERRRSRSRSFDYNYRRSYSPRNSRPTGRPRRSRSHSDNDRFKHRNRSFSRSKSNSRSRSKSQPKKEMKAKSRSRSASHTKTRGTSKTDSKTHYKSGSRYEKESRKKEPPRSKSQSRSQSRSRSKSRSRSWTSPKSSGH
inactive: [1] -0.176 | crizotinib 0.153 | [2] -0.539 | [3] 0.259 | duvelisib -0.139 | gandotinib 0.183 | tozasertib 0.095 | [4] 0.036 | doramapimod 0.222 | ispinesib -0.172

STARD7 (UniProt Q9NQZ5)
inactive: [1] 0.023 | crizotinib -0.051 | [2] 0.045 | [3] -0.114 | duvelisib 0.034 | gandotinib -0.168 | tozasertib -0.024 | [4] 0.023 | doramapimod 0.021 | ispinesib -0.01

TAOK3 (UniProt Q9H2K8)
inactive: [1] -0.051 | crizotinib -0.03 | [2] -0.008 | [3] -0.13 | duvelisib 0.014 | gandotinib -0.08 | tozasertib 0.011 | [4] 0.057 | doramapimod 0.023 | ispinesib 0.01

TFRC (UniProt P02786)
UniProt P02786, sequence (P02786 whole entry, looked up): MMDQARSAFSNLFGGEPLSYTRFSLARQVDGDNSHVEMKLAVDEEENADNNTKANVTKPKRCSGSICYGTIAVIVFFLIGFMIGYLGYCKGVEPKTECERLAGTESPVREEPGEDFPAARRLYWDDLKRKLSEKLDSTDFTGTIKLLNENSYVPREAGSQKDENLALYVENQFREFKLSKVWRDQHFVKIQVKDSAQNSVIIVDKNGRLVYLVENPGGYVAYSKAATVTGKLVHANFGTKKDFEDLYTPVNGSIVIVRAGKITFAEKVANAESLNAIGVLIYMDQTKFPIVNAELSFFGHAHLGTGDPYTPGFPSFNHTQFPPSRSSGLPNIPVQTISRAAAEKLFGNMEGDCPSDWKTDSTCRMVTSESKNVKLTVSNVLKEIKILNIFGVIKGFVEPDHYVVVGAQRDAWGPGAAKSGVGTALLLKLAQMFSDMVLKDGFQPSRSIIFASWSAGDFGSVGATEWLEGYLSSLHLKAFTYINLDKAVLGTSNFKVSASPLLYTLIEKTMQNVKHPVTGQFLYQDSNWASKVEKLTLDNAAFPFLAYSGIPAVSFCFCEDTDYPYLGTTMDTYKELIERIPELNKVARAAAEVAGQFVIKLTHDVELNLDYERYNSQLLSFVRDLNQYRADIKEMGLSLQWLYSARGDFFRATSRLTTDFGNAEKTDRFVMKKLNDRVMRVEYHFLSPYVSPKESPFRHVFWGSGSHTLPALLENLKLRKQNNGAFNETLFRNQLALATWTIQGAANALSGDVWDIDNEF
active: crizotinib -0.283
inactive: [1] 0.026 | [2] 0.012 | [3] -0.018 | duvelisib 0.047 | gandotinib -0.011 | tozasertib -0.01 | [4] -0.023 | doramapimod -0.012 | ispinesib -0.059

SP100 isoform 4 (UniProt P23497)
inactive: [1] -0.002 | crizotinib 0.062 | [2] 0.071 | [3] -0.1 | duvelisib 0.074 | gandotinib -0.008 | tozasertib 0.033 | [4] -0.016 | doramapimod -0.046 | ispinesib 0.062

TARBP1 (UniProt Q13395)
inactive: [1] 0.076 | crizotinib 0.016 | [2] 0.028 | [3] -0.074 | duvelisib -0.046 | gandotinib -0.075 | tozasertib -0.018 | [4] 0.038 | doramapimod -0.004 | ispinesib 0.026

TGFBRAP1 (UniProt Q8WUH2)
inactive: [1] -0.081 | crizotinib -0.367 | [2] 0.051 | [3] 0.067 | duvelisib -0.088 | gandotinib -0.142 | tozasertib 0.051 | [4] 0.087 | doramapimod 0 | ispinesib -0.221

SSB (UniProt P05455)
inactive: [1] -0.159 | crizotinib 0.022 | [2] -0.085 | [3] -0.05 | duvelisib -0.033 | gandotinib -0.103 | tozasertib 0.048 | [4] 0.003 | doramapimod 0.013 | ispinesib -0.02

TBK1 (UniProt Q9UHD2)
UniProt Q9UHD2, sequence (Q9UHD2 whole entry, looked up): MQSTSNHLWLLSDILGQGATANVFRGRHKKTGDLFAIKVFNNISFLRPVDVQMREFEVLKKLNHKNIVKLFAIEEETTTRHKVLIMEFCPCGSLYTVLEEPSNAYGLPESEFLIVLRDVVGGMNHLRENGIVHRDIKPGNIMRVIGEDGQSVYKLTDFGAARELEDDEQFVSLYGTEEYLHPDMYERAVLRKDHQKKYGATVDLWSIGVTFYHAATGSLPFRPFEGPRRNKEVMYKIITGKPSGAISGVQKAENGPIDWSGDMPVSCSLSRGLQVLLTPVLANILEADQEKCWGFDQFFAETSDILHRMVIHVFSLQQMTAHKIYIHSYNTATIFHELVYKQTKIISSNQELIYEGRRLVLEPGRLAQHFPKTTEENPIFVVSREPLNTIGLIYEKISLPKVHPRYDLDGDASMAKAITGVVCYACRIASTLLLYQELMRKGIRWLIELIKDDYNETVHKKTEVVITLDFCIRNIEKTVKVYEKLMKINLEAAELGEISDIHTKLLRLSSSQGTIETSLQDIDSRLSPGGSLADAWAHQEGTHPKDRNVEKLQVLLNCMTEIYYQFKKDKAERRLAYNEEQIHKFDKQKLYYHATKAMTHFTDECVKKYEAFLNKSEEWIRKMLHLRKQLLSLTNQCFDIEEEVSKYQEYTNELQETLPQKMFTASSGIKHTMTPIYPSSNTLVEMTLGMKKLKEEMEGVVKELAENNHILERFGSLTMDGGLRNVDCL
active: crizotinib 0.489
inactive: [1] -0.027 | [2] -0.021 | [3] 0.043 | duvelisib 0.082 | gandotinib 0.237 | tozasertib 0.129 | [4] 0.175 | doramapimod 0.013 | ispinesib -0.18

THYN1 (UniProt Q9P016)
UniProt Q9P016, sequence (Q9P016 whole entry, looked up): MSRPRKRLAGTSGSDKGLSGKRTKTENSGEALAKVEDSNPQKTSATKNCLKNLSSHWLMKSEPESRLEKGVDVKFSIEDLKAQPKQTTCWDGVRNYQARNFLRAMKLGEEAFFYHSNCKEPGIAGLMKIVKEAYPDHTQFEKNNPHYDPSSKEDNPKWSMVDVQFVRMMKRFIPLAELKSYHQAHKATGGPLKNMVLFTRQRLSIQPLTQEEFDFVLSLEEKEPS
inactive: [1] -0.015 | crizotinib 0.061 | [2] 0.001 | [3] 0.011 | duvelisib 0.071 | gandotinib 0.021 | tozasertib -0.024 | [4] 0.087 | doramapimod -0.036 | ispinesib -0.002

SLC27A2 (UniProt O14975)
UniProt O14975, sequence (O14975 whole entry, looked up): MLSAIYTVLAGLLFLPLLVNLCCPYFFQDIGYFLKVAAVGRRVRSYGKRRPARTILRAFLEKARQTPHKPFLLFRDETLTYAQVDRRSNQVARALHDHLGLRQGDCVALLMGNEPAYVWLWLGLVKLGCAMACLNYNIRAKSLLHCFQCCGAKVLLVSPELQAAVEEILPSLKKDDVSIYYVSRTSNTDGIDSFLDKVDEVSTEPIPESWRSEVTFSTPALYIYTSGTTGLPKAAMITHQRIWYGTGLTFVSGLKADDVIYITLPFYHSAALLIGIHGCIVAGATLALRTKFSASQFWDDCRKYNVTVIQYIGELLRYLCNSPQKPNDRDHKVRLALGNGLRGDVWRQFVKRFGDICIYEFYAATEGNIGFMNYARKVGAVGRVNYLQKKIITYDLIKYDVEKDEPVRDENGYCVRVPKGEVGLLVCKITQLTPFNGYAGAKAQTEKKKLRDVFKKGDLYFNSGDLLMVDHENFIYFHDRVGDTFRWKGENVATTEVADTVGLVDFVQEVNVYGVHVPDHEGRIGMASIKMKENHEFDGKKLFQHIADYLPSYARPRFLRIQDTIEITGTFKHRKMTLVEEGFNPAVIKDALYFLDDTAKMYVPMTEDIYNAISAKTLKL
inactive: crizotinib 0.046 | [2] -0.005 | [3] -0.031 | duvelisib 0.094 | gandotinib 0.094 | tozasertib 0.166 | [4] 0.108 | doramapimod 0.027 | ispinesib -0.056
active: [1] 0.273

SNX9 (UniProt Q9Y5X1)
UniProt Q9Y5X1, sequence (Q9Y5X1 whole entry, looked up): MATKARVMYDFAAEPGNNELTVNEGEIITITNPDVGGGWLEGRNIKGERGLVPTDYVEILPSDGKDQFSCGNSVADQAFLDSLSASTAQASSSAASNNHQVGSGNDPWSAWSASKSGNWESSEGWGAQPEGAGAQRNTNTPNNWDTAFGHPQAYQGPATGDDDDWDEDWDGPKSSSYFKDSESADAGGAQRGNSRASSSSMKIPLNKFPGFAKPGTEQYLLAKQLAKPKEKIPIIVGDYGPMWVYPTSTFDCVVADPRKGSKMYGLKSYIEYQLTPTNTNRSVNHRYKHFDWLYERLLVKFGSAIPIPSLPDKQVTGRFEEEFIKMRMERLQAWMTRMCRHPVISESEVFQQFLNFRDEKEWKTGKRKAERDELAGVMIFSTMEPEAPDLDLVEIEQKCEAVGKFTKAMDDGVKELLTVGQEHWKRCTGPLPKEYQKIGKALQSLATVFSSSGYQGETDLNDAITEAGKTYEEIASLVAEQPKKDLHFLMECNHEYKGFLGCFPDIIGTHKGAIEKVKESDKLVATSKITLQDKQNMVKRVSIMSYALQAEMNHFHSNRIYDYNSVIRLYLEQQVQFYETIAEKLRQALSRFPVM
inactive: [1] 0.013 | crizotinib -0.077 | [2] -0.009 | [3] 0.003 | duvelisib -0.039 | gandotinib -0.054 | tozasertib -0.015 | [4] 0.115 | doramapimod -0.009 | ispinesib -0.074

SRSF4 (UniProt Q08170)
inactive: [1] -0.055 | crizotinib 0.011 | [2] -0.248 | [3] 0 | duvelisib -0.064 | gandotinib 0.077 | tozasertib 0.071 | [4] 0.031 | doramapimod 0.073 | ispinesib -0.021
